Growth data for 32 molecules are collected here from PubChem BioAssay (NCI).

“And” between values parts separate entries of the source, which are not always exact repeats. Equal entries are not always repeated. About 83,000 compounds went through this panel and 20% of them were active in at least one assay; those are over-represented in the sample as a whole.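 Testing used 96-well plates and a 48-hour single-concentration exposure. Example: -40 means 40% of the starting cells died.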 A number with no mark means an inactive call. The source made the active and inactive calls. The calls were made as follows: active = growth percent below 10; inactive = the rest.

This test concerns DU-145 prostate. The experiment in a line: NCI-60 one-dose screen, 48 h (100 = growth as untreated, 0 = no growth, -100 = all killed). The conditions noted are these: 10 µM unless noted.
Consider `C[n+]1c(/C=C/c2ccc([N+](=O)[O-])cc2)ccc2ccccc21`, for which the growth is 104%.

For the molecule `c1ccc2c(c1)Nc1cc3ccccc3cc1N2`, the growth was 60.9%.

`CCOC(=O)/C(=C\c1ccc(-c2ccccc2)cc1)C(C)=O`: the growth is 99.3%.

`NC(N)=N/N=C/c1ccc([N+](=O)[O-])o1`: the growth was 91.5%.

In the case of `CCCCCCCCCCCCCCCC[N+](C)(CCO)Cc1cnc[nH]1` (configuration not stated), the growth is -32% (active).

With `COC(=O)c1nc(=S)[nH]c(C(=O)OC)c1C(=O)c1ccc2ccccc2c1`, the growth is 110%.

`CCC(=O)Sc1ccccc1C(=O)Nc1ccc(Cl)cc1`: the growth is 74.3%.

Take `Cc1ccnc(NC(c2ccccc2)c2ccc3cccnc3c2O)c1` (configuration not stated): the growth is 47.8%.

Regarding `CC1SC(=S)N(c2ccc(Cl)cc2)C1=O` (configuration not stated), the growth was 104% and 96.3%.

With `CCN1/C(=C\c2cc[n+](CC)c3ccccc23)C=Cc2ccccc21`, the growth is 22.9%.

As for `Cc1ccc(C(=Nc2ccccc2)N=P(c2ccccc2)(c2ccccc2)c2ccccc2)cc1`, the growth is -0.576% (active).

Take `CC(C)(C)c1ccc(O)c(C2CCCCC2)c1`: the growth was 102%.

For the molecule `Cc1ccc(NS(=O)(=O)c2ccc(C)cc2)cc1`, the growth is 101% and 104%.

Consider `O=C(O)C1C2CC3C(OC(=O)C31)C2Br` (configuration not stated), for which the growth is 122% and 107%.

`C=CCOc1ccc(N=NC(C#N)C#N)cc1`: the growth is 77.8%.

In the case of `CN(C)c1ccc(C(=C2C=CC(=[N+](C)C)C=C2)c2ccc(N(C)C)cc2)cc1` (tested in a mixture with another compound), the growth was -99.4% (active).

Turning to `O=C(/C=C\c1cc(Br)ccc1O)/C=C/c1cc(Br)ccc1O`, the growth was 2.79% (active).

For `CC(C)c1ccc2nc3ccc(C(=O)NCCN4CCN(c5ccccc5)CC4)cn3c(=O)c2c1`, the growth is 80%.

With `O=C(/C=C/C=C/c1ccccc1)c1ccco1`, the growth was 99.7%.

As to `CC1(C)CC([P+](c2ccccc2)(c2ccccc2)c2ccccc2)=NN1`, the growth is 49.6%.

Take `COC(=O)[C@@]12OC[C@]34[C@H]([C@@H](O)[C@@H]1O)[C@@]1(C)[C@H](O)C(=O)C=C(C)[C@@H]1C[C@H]3OC(=O)C(OC(C)=O)[C@@H]24` (some centres not stated): the growth was -64.4% (active).

As to `Cc1c2ccccc2c(C)c2c1ccc1ccccc12`, the growth was 97.5%.

Take `S=C(N/N=C/c1ccccn1)Nc1ccccn1`: the growth was 28.4%.

In the case of `CN(C)C(=O)SC1=C(c2c(Cl)cccc2Cl)C(=O)c2ccccc21`, the growth was -8.29% (active).

Turning to `CCC(CC)COC(=O)c1ccc(O)c(O)c1`, the growth was 73.4%.

For the molecule `CC1=CC(O)C2CC1C2(C)C` (configuration not stated), the growth is 108% and 122%.

Turning to `COc1cc(/C=C(/C)C[N+](=O)[O-])ccc1O`, the growth is 101%.

In the case of `NC1=CC(=O)c2ccccc2C1=O`, the growth was 63.8%.

In the case of `CCN(CC)CCOc1ccc(-c2nc3cc(Cl)ccc3s2)cc1`, the growth is 12%.

On to `CCOc1ccc(-c2nc3ccc(-c4nc5ccc(N6CCN(C)CC6)cc5[nH]4)cc3[nH]2)cc1`, for which the growth is -100% (active).

Regarding `CNC(=O)N/N=C/c1ccc([N+](=O)[O-])o1`, the growth is 104%.

On to `N#CSCc1ccc(CSC#N)c(Cl)c1`, for which the growth is 42.5%.
